In general, AC50 refers to the concentration giving half of the maximal activity seen.

Inconclusive results are not listed. Calls of active or inactive are those of the source. Rule for the calls, unless noted: active = hit-call score of the fitted dose curve at least 0.9, where 1 is the maximum; inconclusive = response in the unintended direction; inactive = score below 0.9.

A short description of assay [1]: ATG_TCF_b_cat_CIS: Attagene CIS-FACTORIAL HepG2 Assay for human T-Cell-Factor with beta-catenin (TCF/b-cat) (AID 2282965; active = hit-call score of the fitted dose curve at least 0.9, where 1 is the maximum; inactive = score below 0.9). Particulars: HepG2 TCF/beta-catenin cis-reporter transcription, actives raise or lower the signal. A digest of the protocol: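 In this cis-format system, transfected HepG2 cells report endogenous transcription factor activity. Readout after 24 h exposure is reporter transcript abundance from RT-PCR and capillary electrophoresis, analysed for gain or loss of signal versus DMSO.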

Assay [2] is described as follows: ATG_TAL_CIS: Attagene CIS-FACTORIAL HepG2 Assay for human TAL Basal Promoter (AID 2282966; active = hit-call score of the fitted dose curve at least 0.9, where 1 is the maximum; inactive = score below 0.9;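 note: background control endpoint measuring basal TAL promoter reporter mRNA not a specific factor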). Particulars: HepG2 Attagene cis-factorial TAL promoter reporter; actives raise or lower the signal. A digest of the protocol:
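After 24 hours of chemical exposure, transfected HepG2 cells yielded RNA that was converted to 6-FAM-labelled, HpaI-digested reporter fragments for capillary electrophoresis. Values derive from bidirectional fitting against DMSO controls.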

Assay [3] in a line: ATG_TGFb_CIS: Attagene CIS-FACTORIAL HepG2 Assay for human Transforming Growth Factor (TGF) (AID 2282967; active = hit-call score of the fitted dose curve at least 0.9, where 1 is the maximum; inactive = score below 0.9). The conditions noted are these: HepG2 Attagene CIS TGFb reporter, mRNA transcription; actives raise or lower the signal. A digest of the protocol: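 Transient MRTU transfection of HepG2 (FuGene 6). Dose 24 h. TriZol RNA, oligo(dT) RT, PCR, 6-FAM primer extension, HpaI cut, CE. Bidirectional fit, DMSO = baseline.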

Assay [4] can be described thus: ATG_VDRE_CIS: Attagene CIS-FACTORIAL HepG2 Assay for human Vitamin D Receptor Element (VDRE) (AID 2282968; active = hit-call score of the fitted dose curve at least 0.9, where 1 is the maximum; inactive = score below 0.9). Particulars: HepG2 VDRE cis-reporter transcription, actives raise or lower the signal. A digest of the protocol:
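Transfected HepG2 reporter cells, chemical treatment 24 h. RNA isolated, cDNA amplified with reporter-specific primers, products analysed by capillary electrophoresis. Endpoint fitted in both directions versus DMSO.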

Assay [5] addresses Nuclear receptor subfamily 1 group I member 3 (Homo sapiens) (UniProt Q14994). Kind of assay: ATG_CAR_TRANS: Attagene TRANS-FACTORIAL HepG2 Assay for human Constitutive Androstane Receptor (CAR) (AID 2282969).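 Note: activators raise reporter mRNA above DMSO so AC50 marks induction.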 The conditions noted are these: HepG2 Attagene TRANS-FACTORIAL CAR reporter. A digest of the protocol:
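Steps: transient transfection of HepG2 with multiple GAL4-UAS reporter units; 24 h compound incubation; RNA isolation, RT-PCR, 6-FAM primer extension, HpaI digest; capillary electrophoresis. Gain-of-signal relative to DMSO negative control.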

Assay [6] has as its target Estrogen receptor (Homo sapiens) (UniProt P03372). Kind of assay: ATG_ERa_TRANS: Attagene TRANS-FACTORIAL HepG2 Assay for human Estrogen Receptor alpha (ERa) (AID 2282970). The conditions noted are these: HepG2 Attagene TRANS ERa GAL4 reporter, mRNA. A digest of the protocol:
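Liver-derived HepG2 cells expressing chimeric nuclear receptor-Gal4 proteins from transient transfection were exposed for 24 hours. Gain of reporter mRNA signal versus DMSO, read by capillary electrophoresis of FAM-labelled PCR products, was recorded.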

In assay [7] the target is Steroid hormone receptor ERR1 (Homo sapiens) (UniProt P11474). Description: ATG_ERRa_TRANS: Attagene TRANS-FACTORIAL HepG2 Assay for human Estrogen-Related Receptor alpha (ERRa) (AID 2282971). The conditions noted are these: HepG2 Attagene TRANS reporter, ERRa transactivation. A digest of the protocol:
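Reporter transcript induction was quantified by RT-PCR and capillary electrophoresis of FAM-labelled, HpaI-cut products after 24 h treatment of HepG2 cells carrying transiently transfected GAL4-UAS reporter units and an exogenous ERRa-Gal4 fusion; activity scored as increase over DMSO.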

Assay [8] deals with X-box-binding protein 1 (Homo sapiens) (UniProt P17861). Description: ATG_Xbp1_CIS: Attagene CIS-FACTORIAL HepG2 Assay for human X-box Binding Protein 1 (XBP1) (AID 2282972; active = hit-call score of the fitted dose curve at least 0.9, where 1 is the maximum; inactive = score below 0.9). Particulars: HepG2 XBP1 cis-element reporter, Attagene multiplex; actives raise or lower the signal. A digest of the protocol:
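Multiplexed cis-reporter readout in transfected HepG2 liver cells. Exposure lasted 24 hours. Activity in either direction was fitted against DMSO as negative control and baseline.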

The nature of assay [9]: ATG_GAL4_TRANS: Attagene TRANS-FACTORIAL HepG2 Assay for GAL4 (Internal Marker) (AID 2282976). Particulars: HepG2 Attagene TRANS GAL4 internal marker reporter. A digest of the protocol: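 First, HepG2 cells were transfected with reporter units under GAL4-UAS control. Next, they were treated with chemical for 24 h. Finally, RNA was reverse-transcribed, PCR-amplified, FAM-labelled and resolved by capillary electrophoresis, with induction scored against DMSO.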

Assay [10] addresses Estrogen-related receptor gamma (Homo sapiens) (UniProt P62508). Description: ATG_ERRg_TRANS: Attagene TRANS-FACTORIAL HepG2 Assay for human Estrogen-Related Receptor gamma (ERRg) (AID 2282977).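 Note: hits increase reporter signal over DMSO so potencies reflect activators.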 The conditions noted are these: HepG2 Attagene TRANS reporter, ERRg transactivation. A digest of the protocol: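 Readout: fluorescent reporter-mRNA fragments resolved by capillary electrophoresis after RT-PCR and HpaI cut. Cells: transiently transfected HepG2 carrying GAL4-UAS reporters driven by exogenous NR-Gal4 chimeras, dosed 24 h. Activity fitted upward relative to DMSO baseline.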

The target in assay [11] is Bile acid receptor (Homo sapiens) (UniProt Q96RI1). Description: ATG_FXR_TRANS: Attagene TRANS-FACTORIAL HepG2 Assay for Farnesoid X Receptor (FXR) (AID 2282979).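 Note: hits raise reporter mRNA above DMSO so AC50 marks FXR activation.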 Particulars: HepG2 Attagene TRANS FXR-GAL4 reporter transcription. A digest of the protocol:
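Transient transfection of HepG2 with multiplexed GAL4-UAS reporter units; exogenous FXR-GAL4 chimera. Dose 24 h → TriZol RNA → oligo(dT) RT → PCR, 6-FAM primer extension, HpaI cut → CE. Gain vs DMSO.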

Assay [12] in a line: ATG_M_06_TRANS: Attagene TRANS-FACTORIAL HepG2 Assay for M06 Transcription Factor (Internal Marker) (AID 2282983).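 Note: reporter transcript level by RT-PCR then capillary electrophoresis fluorescence.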 Particulars: HepG2 Attagene TRANS M06 internal marker reporter. A digest of the protocol:
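Background control endpoint: reporter mRNA from transiently transfected HepG2 after 24 h dosing, detected by RT-PCR with capillary electrophoresis fluorescence. Analysed for gain versus DMSO.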

The nature of assay [13]: ATG_M_32_TRANS: Attagene TRANS-FACTORIAL HepG2 Assay for M32 Transcription Factor (Internal Marker) (AID 2282984).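 Note: transcript level of a background control reporter unit measured by RT-PCR and capillary electrophoresis.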 The conditions noted are these: HepG2 Attagene TRANS M32 internal marker reporter. A digest of the protocol: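 Fluorescence-detected mRNA induction, HepG2 liver cells, 24 h after dosing. Multiple GAL4-UAS reporter units introduced by transient transfection; background-control endpoint analysed for gain of signal against DMSO.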

Assay [14] has as its target Nuclear receptor subfamily 4 group A member 2 (Homo sapiens) (UniProt P43354). Description: ATG_NURR1_TRANS: Attagene TRANS-FACTORIAL HepG2 Assay for human Nuclear Receptor Related Protein 1 (NURR1) (AID 2282985). The conditions noted are these: HepG2 Attagene TRANS reporter, mRNA readout. A digest of the protocol:
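Chimeric NR-Gal4 proteins were expressed in human HepG2 cells bearing GAL4-UAS reporter units, and induced reporter mRNA was quantified 24 h post-dosing by RT-PCR and capillary electrophoresis.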

Assay [15] has as its target Transcriptional activator Myb (Homo sapiens) (UniProt P10242). Kind of assay: ATG_Myb_CIS: Attagene CIS-FACTORIAL HepG2 Assay for human Myeloblastosis (Myb) Proto-Oncogene Transcription Factor (AID 2282986; active = hit-call score of the fitted dose curve at least 0.9, where 1 is the maximum; inactive = score below 0.9). The conditions noted are these: HepG2 Attagene CIS-FACTORIAL Myb reporter transcription; actives raise or lower the signal. A digest of the protocol:
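Reporter mRNA is quantified by RT-PCR and capillary electrophoresis 24 h after dosing HepG2 cells transfected with cis-regulated reporter units, which track endogenous transcription factor activity. Gain and loss of signal are fitted versus DMSO baseline.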

Assay [16] concerns the target Oxysterols receptor LXR-beta (Homo sapiens) (UniProt P55055). Kind of assay: ATG_LXRb_TRANS: Attagene TRANS-FACTORIAL HepG2 Assay for human Liver X Receptor beta (LXRb) (AID 2282981). Particulars: HepG2 Attagene TRANS GAL4-LXRb reporter, mRNA. A digest of the protocol: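 Liver-derived HepG2 cells transfected with Gal4-responsive reporters were dosed for 24 h. Activation was scored as rise in reporter mRNA, by RT-PCR and capillary electrophoresis, above DMSO baseline.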

For assay [17], the target named is Hepatocyte nuclear factor 4-alpha (Homo sapiens) (UniProt P41235). Description: ATG_HNF4a_TRANS: Attagene TRANS-FACTORIAL HepG2 Assay for human Hepatocyte Nuclear Factor 4 alpha (HNF4a) (AID 2282982). Particulars: HepG2 HNF4a transactivation reporter, mRNA readout. A digest of the protocol:
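Using HepG2 liver cells transfected with GAL4-UAS reporter units, chemical-induced mRNA increases were assessed after 24 hours. Fluorescent RT-PCR fragments were separated by capillary electrophoresis and compared with DMSO negative controls.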

Assay [18] addresses Glucocorticoid receptor (Homo sapiens) (UniProt P04150). Description: ATG_GR_TRANS: Attagene TRANS-FACTORIAL HepG2 Assay for human Glucocorticoid Receptor (GR) (AID 2282978).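 Note: activators score as hits since higher reporter transcript over DMSO is fitted.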 Particulars: HepG2 Attagene TRANS GR reporter, mRNA transcription. A digest of the protocol: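 Readout is reporter transcript from a chimeric GR-Gal4 acting on GAL4-UAS in transfected human HepG2 liver cells after 24 h exposure, quantified by RT-PCR and capillary electrophoresis. Activation fitted upward against DMSO.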

Assay [19] addresses Oxysterols receptor LXR-alpha (Homo sapiens) (UniProt Q13133). Description: ATG_LXRa_TRANS: Attagene TRANS-FACTORIAL HepG2 Assay for human Liver X Receptor alpha (LXRa) (AID 2282980). Particulars: HepG2 Attagene TRANS reporter, LXRa transactivation. A digest of the protocol:
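Transfect HepG2 with GAL4-UAS multiplex reporter constructs (TRANS format, chimeric receptor-GAL4); treat 24 h; extract RNA, reverse-transcribe, PCR-amplify, FAM-label, HpaI-digest; resolve fragments by capillary electrophoresis. Upward response vs DMSO.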

A short description of assay [20]: ATG_M_19_TRANS: Attagene TRANS-FACTORIAL HepG2 Assay for M19 Transcription Factor (Internal Marker) (AID 2282974). Particulars: HepG2 Attagene TRANS-FACTORIAL M19 internal marker reporter. A digest of the protocol:
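Background-control readout: after 24 h chemical exposure of transfected HepG2 carrying GAL4-driven reporter units, RNA was reverse-transcribed, amplified, fluorescently labeled and sized by capillary electrophoresis; gain-of-signal fit against DMSO.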

Nuclear receptor subfamily 1 group I member 3 (Homo sapiens), sequence (Q14994 whole entry, looked up, the tested form may be a part): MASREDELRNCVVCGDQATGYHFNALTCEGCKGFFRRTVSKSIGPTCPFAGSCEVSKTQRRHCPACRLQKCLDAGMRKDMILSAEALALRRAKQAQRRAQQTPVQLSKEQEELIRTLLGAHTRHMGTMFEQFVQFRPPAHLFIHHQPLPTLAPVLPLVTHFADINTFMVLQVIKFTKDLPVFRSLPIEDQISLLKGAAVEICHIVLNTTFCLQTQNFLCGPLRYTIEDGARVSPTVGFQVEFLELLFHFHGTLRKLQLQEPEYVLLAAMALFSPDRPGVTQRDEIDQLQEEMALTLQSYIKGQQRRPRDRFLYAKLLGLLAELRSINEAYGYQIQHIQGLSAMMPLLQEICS
Estrogen receptor (Homo sapiens), sequence (P03372 whole entry, looked up, the tested form may be a part): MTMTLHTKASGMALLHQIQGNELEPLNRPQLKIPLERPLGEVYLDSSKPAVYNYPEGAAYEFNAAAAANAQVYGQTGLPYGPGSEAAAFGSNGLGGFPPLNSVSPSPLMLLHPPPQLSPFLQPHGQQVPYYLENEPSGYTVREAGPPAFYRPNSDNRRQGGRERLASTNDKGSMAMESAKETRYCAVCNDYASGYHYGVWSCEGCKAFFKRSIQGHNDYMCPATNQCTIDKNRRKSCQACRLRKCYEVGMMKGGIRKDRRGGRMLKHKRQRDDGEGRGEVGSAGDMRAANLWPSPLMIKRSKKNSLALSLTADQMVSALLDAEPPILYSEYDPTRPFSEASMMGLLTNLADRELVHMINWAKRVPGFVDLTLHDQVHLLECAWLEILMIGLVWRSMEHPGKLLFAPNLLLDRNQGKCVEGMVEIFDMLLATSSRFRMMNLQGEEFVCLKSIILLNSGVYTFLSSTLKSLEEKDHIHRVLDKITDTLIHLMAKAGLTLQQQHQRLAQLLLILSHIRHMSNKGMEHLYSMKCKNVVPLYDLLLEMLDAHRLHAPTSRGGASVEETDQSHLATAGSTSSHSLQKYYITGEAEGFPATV
X-box-binding protein 1 (Homo sapiens), sequence (P17861 whole entry, looked up): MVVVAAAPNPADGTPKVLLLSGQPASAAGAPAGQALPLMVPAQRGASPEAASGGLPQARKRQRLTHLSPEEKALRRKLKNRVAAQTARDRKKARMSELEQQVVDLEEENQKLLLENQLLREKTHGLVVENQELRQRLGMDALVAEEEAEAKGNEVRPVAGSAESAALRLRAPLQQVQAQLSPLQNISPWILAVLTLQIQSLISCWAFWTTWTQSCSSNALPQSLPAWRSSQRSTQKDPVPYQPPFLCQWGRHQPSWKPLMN
Hepatocyte nuclear factor 4-alpha (Homo sapiens), sequence (P41235 whole entry, looked up, the tested form may be a part): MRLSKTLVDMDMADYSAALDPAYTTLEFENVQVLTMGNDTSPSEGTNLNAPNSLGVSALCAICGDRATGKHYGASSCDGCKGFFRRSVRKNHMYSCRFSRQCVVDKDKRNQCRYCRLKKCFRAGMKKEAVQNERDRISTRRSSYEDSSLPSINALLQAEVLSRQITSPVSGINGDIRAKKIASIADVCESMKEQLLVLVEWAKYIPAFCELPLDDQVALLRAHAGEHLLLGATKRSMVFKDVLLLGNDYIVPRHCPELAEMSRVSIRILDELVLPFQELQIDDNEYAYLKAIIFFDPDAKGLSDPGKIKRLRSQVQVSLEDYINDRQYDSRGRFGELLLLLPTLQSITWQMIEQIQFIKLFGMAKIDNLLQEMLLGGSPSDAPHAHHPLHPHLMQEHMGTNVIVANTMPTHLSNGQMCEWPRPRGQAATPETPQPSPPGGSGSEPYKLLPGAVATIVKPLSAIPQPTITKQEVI
Estrogen-related receptor gamma (Homo sapiens), sequence (P62508 whole entry, looked up, the tested form may be a part): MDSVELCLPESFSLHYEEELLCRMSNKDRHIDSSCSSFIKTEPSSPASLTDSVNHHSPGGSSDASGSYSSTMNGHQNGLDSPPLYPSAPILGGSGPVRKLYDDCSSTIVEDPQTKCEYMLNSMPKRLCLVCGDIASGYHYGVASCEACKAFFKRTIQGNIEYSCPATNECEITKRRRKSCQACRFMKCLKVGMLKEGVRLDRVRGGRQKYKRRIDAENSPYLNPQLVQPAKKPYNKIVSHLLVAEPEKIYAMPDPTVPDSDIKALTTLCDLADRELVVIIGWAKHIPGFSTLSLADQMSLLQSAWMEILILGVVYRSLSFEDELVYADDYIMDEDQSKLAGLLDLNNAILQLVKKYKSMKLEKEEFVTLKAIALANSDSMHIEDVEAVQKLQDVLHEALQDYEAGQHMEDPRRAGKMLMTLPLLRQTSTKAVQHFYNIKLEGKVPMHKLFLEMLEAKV
Nuclear receptor subfamily 4 group A member 2 (Homo sapiens), sequence (P43354 whole entry, looked up, the tested form may be a part): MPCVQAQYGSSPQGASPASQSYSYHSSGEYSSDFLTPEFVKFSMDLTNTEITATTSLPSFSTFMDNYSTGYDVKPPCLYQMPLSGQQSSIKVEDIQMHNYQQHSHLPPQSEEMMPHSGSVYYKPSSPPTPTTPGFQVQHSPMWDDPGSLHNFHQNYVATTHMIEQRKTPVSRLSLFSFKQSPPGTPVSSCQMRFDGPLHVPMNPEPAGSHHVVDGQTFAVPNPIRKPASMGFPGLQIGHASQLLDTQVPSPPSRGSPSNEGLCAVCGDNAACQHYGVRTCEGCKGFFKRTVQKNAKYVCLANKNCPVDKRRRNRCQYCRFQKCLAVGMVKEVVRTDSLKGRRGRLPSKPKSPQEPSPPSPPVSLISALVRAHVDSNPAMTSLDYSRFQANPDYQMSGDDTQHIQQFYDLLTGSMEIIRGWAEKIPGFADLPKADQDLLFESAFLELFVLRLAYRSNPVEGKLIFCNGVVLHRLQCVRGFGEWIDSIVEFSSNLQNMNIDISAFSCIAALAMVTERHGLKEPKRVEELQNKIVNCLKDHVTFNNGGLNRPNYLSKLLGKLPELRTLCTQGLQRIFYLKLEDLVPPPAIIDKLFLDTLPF
Oxysterols receptor LXR-beta (Homo sapiens), sequence (P55055 whole entry, looked up, the tested form may be a part): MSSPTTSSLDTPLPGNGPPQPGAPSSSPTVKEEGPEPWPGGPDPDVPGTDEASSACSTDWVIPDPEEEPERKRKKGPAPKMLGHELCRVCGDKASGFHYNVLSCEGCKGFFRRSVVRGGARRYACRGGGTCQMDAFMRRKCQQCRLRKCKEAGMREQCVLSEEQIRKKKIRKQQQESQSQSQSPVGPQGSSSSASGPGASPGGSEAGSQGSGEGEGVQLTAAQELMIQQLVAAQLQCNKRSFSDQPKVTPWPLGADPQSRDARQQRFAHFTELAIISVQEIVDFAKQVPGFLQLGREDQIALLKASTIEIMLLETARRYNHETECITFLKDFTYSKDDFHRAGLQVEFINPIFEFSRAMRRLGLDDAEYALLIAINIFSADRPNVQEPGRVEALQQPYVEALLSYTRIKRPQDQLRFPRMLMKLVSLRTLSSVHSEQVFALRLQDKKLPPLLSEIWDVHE
Bile acid receptor (Homo sapiens), sequence (Q96RI1 whole entry, looked up, the tested form may be a part): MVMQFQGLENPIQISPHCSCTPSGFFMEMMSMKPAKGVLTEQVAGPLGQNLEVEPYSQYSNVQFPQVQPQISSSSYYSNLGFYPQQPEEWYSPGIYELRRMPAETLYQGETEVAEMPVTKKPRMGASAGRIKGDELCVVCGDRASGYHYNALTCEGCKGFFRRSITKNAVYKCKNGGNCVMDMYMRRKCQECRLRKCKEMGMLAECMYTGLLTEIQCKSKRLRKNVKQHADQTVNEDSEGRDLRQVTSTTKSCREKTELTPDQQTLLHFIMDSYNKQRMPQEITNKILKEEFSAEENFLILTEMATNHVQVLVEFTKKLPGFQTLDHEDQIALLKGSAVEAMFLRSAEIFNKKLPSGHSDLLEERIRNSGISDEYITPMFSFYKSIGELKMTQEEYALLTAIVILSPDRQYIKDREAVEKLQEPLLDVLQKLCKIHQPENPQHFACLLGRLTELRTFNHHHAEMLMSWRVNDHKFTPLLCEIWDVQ
Transcriptional activator Myb (Homo sapiens), sequence (P10242 whole entry, looked up): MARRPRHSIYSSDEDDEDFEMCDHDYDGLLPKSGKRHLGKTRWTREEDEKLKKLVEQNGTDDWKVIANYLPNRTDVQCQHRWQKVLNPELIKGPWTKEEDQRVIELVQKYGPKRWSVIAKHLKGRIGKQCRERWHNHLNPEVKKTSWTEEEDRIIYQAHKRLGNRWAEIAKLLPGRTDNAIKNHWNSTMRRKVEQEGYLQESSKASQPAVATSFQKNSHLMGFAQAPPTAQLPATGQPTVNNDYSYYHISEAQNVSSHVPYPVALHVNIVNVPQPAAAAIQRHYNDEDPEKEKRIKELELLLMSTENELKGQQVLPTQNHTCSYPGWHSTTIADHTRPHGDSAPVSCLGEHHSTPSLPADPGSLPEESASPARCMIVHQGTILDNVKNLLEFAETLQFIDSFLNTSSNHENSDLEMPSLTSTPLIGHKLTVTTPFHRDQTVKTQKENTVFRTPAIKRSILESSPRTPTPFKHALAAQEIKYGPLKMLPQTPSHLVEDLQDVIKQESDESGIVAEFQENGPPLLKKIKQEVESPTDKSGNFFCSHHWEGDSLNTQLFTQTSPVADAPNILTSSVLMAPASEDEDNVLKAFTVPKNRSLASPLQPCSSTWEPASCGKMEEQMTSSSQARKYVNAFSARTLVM
Steroid hormone receptor ERR1 (Homo sapiens), sequence (P11474 whole entry, looked up, the tested form may be a part): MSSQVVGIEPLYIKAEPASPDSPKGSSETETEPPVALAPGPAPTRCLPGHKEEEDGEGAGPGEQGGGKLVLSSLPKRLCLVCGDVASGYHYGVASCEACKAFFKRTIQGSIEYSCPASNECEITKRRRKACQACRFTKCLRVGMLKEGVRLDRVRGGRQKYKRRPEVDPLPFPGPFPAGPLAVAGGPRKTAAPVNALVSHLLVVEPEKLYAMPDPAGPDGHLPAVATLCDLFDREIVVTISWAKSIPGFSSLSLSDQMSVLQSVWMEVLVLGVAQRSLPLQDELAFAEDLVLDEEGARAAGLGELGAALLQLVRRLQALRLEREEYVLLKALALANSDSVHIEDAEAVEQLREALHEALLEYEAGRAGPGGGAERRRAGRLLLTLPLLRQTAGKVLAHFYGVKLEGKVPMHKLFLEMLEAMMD

Turning to `C=C1CC/C=C(\C)CC[C@@H]2[C@@H]1CC2(C)C`, the call in assay [1], in [2], in [3], in [4], in assay [5] and in assay [7] was inactive. The compound was called inactive in [8], in assay [9], in assay [10], in assay [11], in [12] and in assay [13]. Also, the outcome in assay [14] and in assay [15] was inactive. Further, in [6], the half-maximal activity concentration (AC50) is 14.3 µM (active).
Regarding `CC12CCC(C1)C(C)(C)C2O` (centres undefined), the call in assay [1], in [2], in assay [3], in [4], in assay [5] and in assay [6] was inactive. Besides, the result in [8], in [9], in assay [11], in [16], in [17] and in assay [12] was inactive. Also, the compound was called inactive in assay [14] and in [15].
With `Brc1cc(Br)cc(Br)c1`, the outcome in assay [1], in assay [2], in assay [5], in assay [6], in assay [7] and in assay [8] was inactive. In addition, the result in [10], in assay [18], in assay [11], in [16], in assay [17] and in assay [12] was inactive. The compound was called inactive in [13], in assay [14] and in [15]. The figures for the AC50 in assay [3] and in assay [4] were 100 µM (active) and 65 µM (active), respectively.
Regarding `COC(=O)C(C)Oc1ccc(Oc2ncc(C(F)(F)F)cc2Cl)cc1` (centres undefined), the compound was called inactive in assay [1], in assay [2], in [5], in assay [6], in assay [8] and in assay [9]. Besides, the compound was classed as inactive in assay [10], in [19], in assay [16], in assay [17], in assay [12] and in assay [13]. The outcome in [14] and in assay [15] was inactive. The values for the AC50 in assay [3] and in assay [4] were 133 µM (active) and 42.8 µM (active), respectively.
On to `C=CCOC(=O)/C=C\C(=O)OCC=C`, for which the figures for the AC50 in assay [1], in assay [4] and in [8] were 15.1 µM (active), 27 µM (active) and 26.5 µM (active), respectively. Besides, the call in [2], in [3], in assay [5], in assay [6], in [20] and in [17] was inactive. The result in [13], in [14] and in assay [15] was inactive.

Source of the values: PubChem BioAssay (EPA / NIEHS).
